Screens deposited in PubChem by several laboratories.
SKN-1 block = suppressors of acrylamide-induced Pgst-4::GFP reporter in worms, primary screen, SKN-1 inhibitor project, whole organism, uHTS, GFP/RFP fluorescence ratio, strain VP596 | C. elegans VP596 Pgst-4::GFP/RFP ratio, 24 h | inhibition, % at 21.8 µM | actives 0.49% (n = 360,000) | AID 624304, 2012;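 active = interference check ratio from 0.5 to 1.5 plus GFP to RFP signal ratio inhibition reaching or exceeding a fixed threshold, cut at about 30% in these data, passing the limit was not always enough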
SMARCA2 act = SMARCA2 (BRM) function activators, primary screen, cell-based, luminescence, high throughput. MG213 cells, MMTV-luciferase reporter, dexamethasone, overnight. activation, % at 9.1 µM. actives 1% (n = 370,000). AID 652017, 2013; in the data active = activation above about 7.8%;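 also: 0% = vehicle wells and 100% = reference activator wells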
GRIN3A LBD mod = binders of NR3A ligand-binding domain, primary screen, biophysical, differential scanning fluorimetry, uHTS | Glutamate receptor ionotropic, NMDA 3A (GRIN3A) ligand-binding domain | NR3A LBD differential scanning fluorimetry, Tm shift; 0% = protein alone, 100% = glycine-bound protein | Tm shift relative to glycine control, % at 25 µM | actives 2.5% (n = 340,000) | AID 1259313, 2017;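 active = melting temperature shift of at least 10% of the positive control shift, at one fixed dose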
NadD block = inhibitors of S. aureus NadD, primary screen, biochemical, colorimetric, uHTS. inhibition, % at 20 µM. actives 0.78% (n = 360,000). purified NadD enzyme, colorimetric absorbance read-out; in the data active = inhibition above about 26%
esBAF inh = Bmi1 luciferase reporter increase in mESCs, primary screen, esBAF inhibitor project, mouse ES cells, Bmi1 luciferase knock-in, single point | actives 2% (n = 350,000) | 24 h; 100% = twice the neutral-well signal | reporter increase, % at 12.5 µM | AID 602393, 2012; in the data active = activation above about 40%;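 also: 0% = median of the plate's neutral control wells and 100% = double that signal; a rise in the Bmi1 reporter signal indicates esBAF inhibition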
Vif inh = HIV Vif self-association inhibitors, primary screen, imaging, HEK293T, single point; HEK293T cells, Vif self-association by quenched fluorescence, 24 h; inhibition, % at 7.49 µM; actives 0.35% (n = 340,000); AID 602346, 2012; in the data active = inhibition above about 50%, passing the limit was not always enough
* marks the source's active call; other numbers are inactive results; ? = inconclusive; / = no result given. An excerpt weighted towards active compounds, which were near 5.2% of everything screened.

SMILES	SKN-1 block	SMARCA2 act	GRIN3A LBD mod	NadD block	esBAF inh	Vif inh
CO[C@H]1CN(C)C(=O)c2cc(NC(C)=O)ccc2OC[C@H](C)N(CCc2ccccc2)C[C@@H]1C	/	/	/	/	3.3	/
C[C@@H]1CN([C@@H](C)CO)C(=O)Cc2cc(NC(=O)Nc3ccccc3)ccc2O[C@@H]1CN(C)C(=O)Nc1ccc(F)cc1	/	/	/	/	2.9	/
COc1ccccc1NS(=O)(=O)c1cccc(NC(=O)Nc2cccc(Cl)c2)c1	14.6	-6.7	23.5*	3.6	/	-12.4
CC(=O)OC[C@]12CC[C@H]3[C@@](C)(CC[C@H]4C(C)(C)CCC[C@]34C)[C@@H]1CC(C1=CC(=O)OC1O)O2 (some centres undefined)	-2.9	-7.2	/	31.9*	-85.6	-29.2
COc1cccc(S(=O)(=O)Nc2ccc3c(c2)[C@H]2C[C@@H](CC(=O)NCc4ccc(Cl)cc4)O[C@H](CO)[C@H]2O3)c1	/	/	/	/	2.4	/
Cc1[nH]c2ccccc2c1-c1csc(N)n1	-18.6	-0.1	-4.0	3.6	6.1	-0.4
Cc1cc(OCc2cc(C(=O)N3CCN(C)C(=O)[C@@H]3C)no2)cc(C)c1Cl	-3.1	-6.1	-3.0	-0.3	-2.9	-2.8
COc1cc(NC(=O)CSc2c3c(nc4ccccc24)CCC3)cc(OC)c1OC	-4.6	-1.7	12.8*	-1.6	/	1.2
COc1ccc(N2C(=O)CC(N(CCc3ccc(S(N)(=O)=O)cc3)C(=S)Nc3ccccc3)C2=O)cc1 (centres undefined)	-4.6	-4.0	4.6	-2.8	-1.1	-2.3
N#CC1=C(c2ccccc2)/C(=C/c2ccccc2)OC1=O	-2.1	-2.0	27.3*	0.0	/	2.3
O=C(C[C@H]1CC[C@H]2[C@@H](COC[C@H](O)CN2CC2CCCCC2)O1)NCc1ccc(F)cc1	/	/	/	/	-1.7	/
COc1ccc(/C=C/C(=O)c2c(O)cc(C)oc2=O)c(OC)c1	16.4	-0.1	8.1	2.2	64.2*	4.7
Cc1ccc(S(=O)(=O)NCCC2=CCCCC2)cc1C(N)=O	-1.4	-3.8	-0.6	1.0	-7.8	-21.0
Cn1c(CCNC(=O)c2ccco2)nc2cc(NC(=O)c3ccco3)ccc21	-2.1	1.5	-1.3	-2.0	51.4*	-3.1
Cc1cc(NS(=O)(=O)c2ccc(NC(=O)Nc3cccc(Cl)c3)cc2)no1	-10.4	-1.8	21.2*	-4.1	-1.0	8.3
OCCN1CCN(c2nc(-c3ccccc3)nc3c2oc2ccccc23)CC1	8.7	2.1	4.9	1.5	-4.6	65.6*
Cc1sc2nc(-c3ccc(Br)cc3)oc(=O)c2c1C	-0.2	/	2.9	-6.3	55.4*	-3.0
CCOC(=O)c1cc(-c2ccccc2)n[nH]1	-8.8	-4.3	-2.1	-3.8	/	17.9
CC(=O)c1c(C)[nH]c(C(=O)OCc2cccc(C)c2)c1C	15.4	-2.7	-3.7	-1.5	53.6*	-9.2
COC(=O)c1cc(-c2c(C)nn(-c3ccccc3)c2C)n[nH]1	10.3	3.0	-2.6	3.4	64.4*	1.3
Cc1cc2c(cc1S(=O)(=O)N1CCN(c3ccccc3)CC1)OCC(=O)N2	15.9	-1.6	3.5	-7.0	-1.5	?
Cc1ccc(S(=O)(=O)N(CC(=O)N=Nc2c(O)[nH]c3ccccc23)c2ccc(C)c(C)c2)cc1	7.5	-0.5	-2.9	32.3*	-3.3	-9.1
O=C(CSc1ccc2ccccc2c1)Nc1ccc(S(=O)(=O)Nc2nccs2)cc1	4.9	3.8	13.4*	23.5	/	-1.3
O=C(NNS(=O)(=O)c1ccc(Br)cc1)c1sccc1-n1cccc1	2.8	2.2	13.8*	3.8	/	3.3
Cc1ccnc(Nc2nc(-c3c(C)nc4sccn34)cs2)c1	-14.8	-1.9	16.4*	16.4	-9.4	-24.4
SMILES	SKN-1 block	SMARCA2 act	GRIN3A LBD mod	NadD block	esBAF inh	Vif inh
CCOC(=O)/C(=C\c1ccc(N2CCC(c3ccccc3)=N2)cc1)C(C)=O	29.8	0.8	-8.7	0.4	27.1	-5.0
C[C@@H]1CN([C@@H](C)CO)C(=O)c2cc(NC(=O)c3ccncc3)ccc2O[C@H]1CN(C)C(=O)Nc1ccccc1	/	/	/	/	-6.1	/
O=C(/C=C/c1ccc(Cl)cc1Cl)Nc1ccc(CN2CCOCC2)cc1	46.7*	-2.4	7.9	-7.0	/	-3.6
CCOC(=O)c1c(C)[nH]c(C(=O)OCC(=O)NCc2ccco2)c1C	15.8	-3.2	/	0.9	49.0*	/
CCOc1ccc(NC(=S)Nc2ccc(OC)cc2)cc1	-9.3	-3.3	-6.1	0.1	8.6	-4.5
CCCNC(=O)N(C)C[C@@H]1Oc2cc(-c3ccccc3F)ccc2S(=O)(=O)N([C@@H](C)CO)C[C@@H]1C	/	/	/	/	1.1	/
C[C@H](CO)N1C[C@H](C)[C@H](CN(C)S(=O)(=O)c2cn(C)cn2)Oc2c(NS(C)(=O)=O)cccc2C1=O	/	/	/	/	-16.7	/
C[C@@H]1CCCCO[C@@H](CN(C)C(=O)c2ccccc2)[C@H](C)CN([C@@H](C)CO)C(=O)c2cc(NC(=O)CCC(F)(F)F)ccc2O1	/	/	/	/	7.2	/
COc1ccc2oc(C(=O)OCC(=O)Nc3ccc(C)c(S(=O)(=O)N4CCOCC4)c3)c(C)c2c1	12.1	2.2	/	0.8	78.7*	-7.1
CO[C@@H]1CC[C@@H]2CCOc3ccc(C#N)cc3C(=O)N(C)C[C@H](C)C(=O)N(C)C[C@@H]1O2	/	/	/	/	1.2	/
O=C(Nc1nnc(-c2ccccc2)s1)c1ccccc1F	1.5	1.1	3.7	-4.2	69.5*	4.2
CCOC(=O)CSc1nnc2c3ccccc3n(CC)c2n1	-2.3	0.6	-0.7	6.0	10.3	-4.0
CN1C(=O)c2cc(NC(=O)c3cccs3)ccc2OC[C@@H]2O[C@@H](CC(=O)N3CCOCC3)CC[C@@H]21	/	/	/	/	2.4	/
O=C(N/N=C/c1cccc(NC(=O)c2ccc(Cl)cc2)c1)c1ccc(O)cc1	-2.5	2.3	29.1*	1.6	?	-3.6
C[C@H](CO)N1C[C@H](C)[C@@H](CN(C)S(=O)(=O)c2cn(C)cn2)Oc2c(NC(=O)Nc3cccc4ccccc34)cccc2C1=O	/	/	/	/	-0.9	/
Cc1ccc(S(=O)(=O)Nc2nc3ccccc3nc2NCc2ccco2)cc1C	5.1	0.5	1.3	10.2	14.9	-22.5
